Sensor-assay potency score (higher = more potent) data for 19 sequences are collected here from the OligoGym collection.
Note: reference of the scale not given here.

The assay concerns the target FKTN. Kind of assay: pooled miR-30 sensor sort-seq; sequence = guide strand. The note with it: shRNA.
On to TATCAGATTTGTAATCTTGTAT, for which the sensor-assay potency score (higher = more potent) turned out to be 0.319.
With TAGAGTGTGGTACTTCTTCTAC, the sensor-assay potency score (higher = more potent) was -0.462.
Regarding TTTCCTGTCAATGTGTTCTTTA, the sensor-assay potency score (higher = more potent) was -0.407.
Take TTTTACATCATCTTTTCCCTGG: the sensor-assay potency score (higher = more potent) is 0.348.
For the sequence TTGCATTGTCGATACCATCCTA, the sensor-assay potency score (higher = more potent) is -0.0659.
On to TACTTCTTCTACAAAGTGCATT, for which the sensor-assay potency score (higher = more potent) is -0.78.
On to TAGACAAGTTCCACTGCTCAGC, for which the sensor-assay potency score (higher = more potent) was -0.942.
The same measure for TTTGACTTGTTCAAAGTTCTTA: 0.733; for TTGCATTGTGAAGTAGAGCCAT: 0.152.
Sequence TTGTTTAATGTTTTCGCTGCTA displayed a sensor-assay potency score (higher = more potent) of 0.0989.
TAAATAGTGCTTGTAGTAGTAC had a sensor-assay potency score (higher = more potent) of -0.0376.
Turning to TTTGCAGATATAGTGCAGGGGG, the sensor-assay potency score (higher = more potent) is -0.241.
For TGCATTGTGAAGTAGAGCCATG the value was -1.03; for ATGTCTACAAACTCAGTCCAGC, -1.47.
In turn, TTTAAGTCTCAAGTGGCCGTGC had a sensor-assay potency score (higher = more potent) of 0.148.
The sequence TGCATTGTCGATACCATCCTAG came in with a sensor-assay potency score (higher = more potent) of -0.739.
Sequence TTGACTTGTTCAAAGTTCTTAT registered a sensor-assay potency score (higher = more potent) of -0.62.
The same measure for TCCATCAACAGTAACTTGCTGT: -0.268; for ATTTTGACAAACCAGCTCCATT: -1.46.
